Giardia kill = Small Molecules that selectively kill Giardia lamblia: qHTS; 340,000 tested, 0.15% active; AID 540267, 2011; activity change, % at 7.66 µM, hits read low; Giardia lamblia trophozoite viability; in the data active = activity change below about -80%; inconclusive = between about -30% and that limit;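 note: parasites exposed to compound for two days anaerobically before the ATP read; % is set by controls: 0 for no effect and ±100 for the full control effect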
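Luminescent ATP signal served as the viability read-out, measured 15-30 min after adding ATP detection reagent to trophozoites that had been incubated with compounds for 48 hrs at 37 deg C anaerobically at 100 cells/well.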
RORg inh = qHTS for inhibitors of ROR gamma transcriptional activity; Potency, µM (titrated, usually from 53.6 µM), inactives show at the highest dose activity change, negative = inhibition, usual class: inhibitors; Drosophila S2 Gal4-RORgamma UAS-luciferase reporter, 20 h; 310,000 tested, 5.4% active; Nuclear receptor ROR-gamma (Mus musculus), P51450; note: potency is the fitted concentration of half-maximal effect; % is set by controls: 0 for no effect and ±100 for the full control effect; nearly all actives have a fitted effect of over 60% in size
Target sequence (P51450 whole entry, looked up, the tested form may be a part): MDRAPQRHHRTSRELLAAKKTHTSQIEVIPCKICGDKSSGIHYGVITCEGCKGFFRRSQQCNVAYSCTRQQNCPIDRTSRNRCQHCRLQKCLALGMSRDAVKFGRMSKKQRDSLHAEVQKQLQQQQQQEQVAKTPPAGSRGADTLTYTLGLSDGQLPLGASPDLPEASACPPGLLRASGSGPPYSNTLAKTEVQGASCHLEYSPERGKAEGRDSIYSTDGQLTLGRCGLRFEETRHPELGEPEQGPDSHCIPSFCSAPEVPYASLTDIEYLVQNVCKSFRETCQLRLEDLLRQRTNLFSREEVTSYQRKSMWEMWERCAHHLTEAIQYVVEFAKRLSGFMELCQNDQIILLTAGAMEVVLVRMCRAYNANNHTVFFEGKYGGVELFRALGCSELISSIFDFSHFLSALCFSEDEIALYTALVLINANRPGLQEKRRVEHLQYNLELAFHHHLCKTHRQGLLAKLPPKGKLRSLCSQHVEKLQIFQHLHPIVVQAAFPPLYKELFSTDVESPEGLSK
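A Gal4/UAS one-hybrid system in insect cells: metallothionein-promoter Gal4–ROR gamma fusion plus Photinus luciferase reporter. Copper sulfate 700 uM final, 20 hr ambient incubation, luminescent detection after 10 min with reagent.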
ERG-DNA inh = qHTS for Small Molecule Inhibitors of the ERG Ets/DNA interaction. Potency, µM (doses to about 76.9 µM), for inactives: top-dose FP activity, negative = inhibition, hits mostly inhibitors. Transcriptional regulator ERG (Homo sapiens), P11308. 370,000 tested, 0.028% active. fluorescence polarization, His-ERG Ets domain / labelled DNA; active = well fitted inhibition curve with a large enough effect in the polarisation, with a control signal flat; inconclusive = small, poorly fitted or top-dose-only effect, or effect the other way, or a change in a side signal; inactive = no such curve, though single readings can be large or run the other way; the % refers to the polarisation;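 note: polarization taken with two DNA probes labelled with fluorescein and Texas red; potency is the fitted concentration of half-maximal effect; % of control where 0% means no effect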
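His-tagged ERG Ets domain (1 uM in the protein solution; 300mM KCl, 50mM Tris-HCl, 1mM EDTA, 1mM DTT, pH 7.5) received compound, then a probe mix of 5 nM fluorescein-DNA and 100nM Texas-615-DNA. Fluorescence polarization was read for both dyes.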
a7 integrin act = qHTS for Activators of Integrin-Mediated Alleviation for Muscular Dystrophy. alpha7betagal myoblasts, beta-gal FDG fluorescence, 48 h. Potency, µM (doses to about 38.3 µM), for the others: at the top dose activation, usual class: activators. 350,000 tested, 0.064% active. AID 624291, 2012;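 note: potency is the fitted concentration of half-maximal effect; 100% = response of the positive control SU9516; nearly all actives have a fitted effect of over 60% in size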
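Alpha7betagal+/- myoblasts (passage 13) were plated 16-24 hr, then exposed to compounds (1:260 dilution of DMSO stock) for 48 hours at 37C. After MPER lysis, β-galactosidase reporter activity was read as FDG fluorescence (ex 480/em 540) after 30 minutes.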
VP16 counter = VP16 counterscreen qHTS for inhibitors of ROR gamma transcriptional activity | Drosophila S2 Gal4-VP16 UAS-luciferase, luminescence, 20 h | Potency, µM (titrated, usually from 53.6 µM), for the others: at the top dose activity, negative = inhibition, usual class: inhibitors | 310,000 tested, 3.5% active | AID 2546, 2010;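 note: Gal4-VP16 expression switched on by copper sulfate through the metallothionein promoter; potency is the fitted concentration of half-maximal effect; % is set by controls: 0 for no effect and ±100 for the full control effect; nearly all actives have a fitted effect of over 50% in size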
Starred values were filed as active, the others as inactive. Many of the other results were omitted from the sample, so hits are more common in it than they were. Unless noted, calls come from the whole dose curve; as a rule, active = well fitted curve in the direction sought with a large enough effect; inconclusive = small, poorly fitted or top-dose-only effect, or another doubt; inactive = no such curve, though single readings can be large; an effect the other way counts as inactive or inconclusive.

Screening COc1cccc(C(=O)NN/C(C)=C/C(=O)C(F)(F)C(F)(F)C(F)(F)F)c1 returned Giardia kill -5, RORg inh 13µM*, ERG-DNA inh -6%, a7 integrin act -8% and VP16 counter 13µM*.
For Cc1cc(C)nc(NC(=S)Nc2ccc(Br)cc2Cl)c1 the results were Giardia kill 5, RORg inh 0.56µM*, ERG-DNA inh 3%, a7 integrin act 21% and VP16 counter inconclusive.
Screening O=C(/C=C/c1ccc(F)cc1)NC(=S)Nc1ccccc1 returned Giardia kill 10, RORg inh 7.9µM*, ERG-DNA inh 4%, a7 integrin act 10% and VP16 counter 10µM*.
COc1ccc(NC(=O)CSC2=Nc3ccccc3C3=NC(CCC(=O)NCc4ccco4)C(=O)N23)cc1 (centres undefined) was read as ERG-DNA inh 10%.
`COc1cccc(/C=N/Nc2nc(Nc3ccc([N+](=O)[O-])cc3)nc(N3CCCC3)n2)c1O` gave Giardia kill 4, RORg inh 4.5µM*, ERG-DNA inh 8%, a7 integrin act 11% and VP16 counter -14%.
For O=C(CCc1ccccc1)Nc1ccccc1[N+](=O)[O-] the results were Giardia kill -15, RORg inh 27%, ERG-DNA inh -6%, a7 integrin act -10% and VP16 counter 41%.
Screening Cc1cc(C)c2c(=O)n(CC(=O)Nc3cccc(F)c3)sc2n1 returned Giardia kill -16, RORg inh inconclusive, ERG-DNA inh -4%, a7 integrin act -72% and VP16 counter inconclusive.
For Cc1cccc(N(Cc2cc(=O)[nH]c3ccccc23)C(=O)CCl)c1 the results were Giardia kill 5, RORg inh 18µM*, ERG-DNA inh 5%, a7 integrin act -14% and VP16 counter inconclusive.
For COc1ccc(N2CCN(C(=O)c3ccc(OCC4CCCO4)cc3)CC2)cc1 (centres undefined) the results were Giardia kill 9, RORg inh 9%, ERG-DNA inh -7%, a7 integrin act -21% and VP16 counter 2%.
Screening CCOC(=O)c1cc(C#N)c(=S)[nH]c1C returned Giardia kill -2, RORg inh 13µM*, ERG-DNA inh 0%, a7 integrin act inconclusive and VP16 counter -14%.
Screening CCOC(=O)c1cnc(-n2nc(C)cc2C)nc1NNc1nc(C)cc(C)n1 returned Giardia kill -3, RORg inh 4µM*, ERG-DNA inh 0%, a7 integrin act -4% and VP16 counter inconclusive.
Screening Cc1cccnc1NC(=O)c1ccc([N+](=O)[O-])o1 returned Giardia kill inconclusive, RORg inh -37%, ERG-DNA inh 0%, a7 integrin act -8% and VP16 counter -23%.
COc1ccc(NC(=S)NCCc2ccc(Cl)cc2)c(OC)c1 was read as Giardia kill 10, RORg inh 4.5µM*, ERG-DNA inh 4%, a7 integrin act -15% and VP16 counter 11µM*.
`Cc1ccc2c(c1)COc1c3ccc(C(=O)O)cc3nn1-2` gave Giardia kill -5, RORg inh 2µM*, ERG-DNA inh -3%, a7 integrin act -3% and VP16 counter 5µM*.
`C/C(=N\Oc1cccc(F)n1)c1ccc(Cl)cc1Cl` gave Giardia kill -8, RORg inh 6%, ERG-DNA inh -4%, a7 integrin act -8% and VP16 counter 17%.
`c1ccc2c(c1)ncn2CCN1CCCCC1` gave Giardia kill -6, RORg inh -6%, ERG-DNA inh 3%, a7 integrin act -2% and VP16 counter 2%.
For O=C(CCC1CCCN(C(=O)c2cccc(F)c2)C1)N1CCN(c2ccccn2)CC1 (centres undefined) the results were Giardia kill -11, RORg inh 20%, ERG-DNA inh -5%, a7 integrin act 9% and VP16 counter 0%.
COC(=O)[C@H]1O[C@@H](c2cc(OC)c(C)c(OC)c2O)[C@H](C)[C@@H](O)[C@H]1C was read as RORg inh -11% and VP16 counter -8%.
Cc1nc2nc(-c3cccnc3)[nH]n2c(=O)c1C was read as Giardia kill -16, RORg inh 3%, ERG-DNA inh -8%, a7 integrin act 12% and VP16 counter 4%.
Screening COc1ccc(Cl)cc1NC(=O)C/C(C)=N/NC(=O)c1ccc(O)cc1 returned Giardia kill -20, RORg inh 8.9µM*, ERG-DNA inh 2%, a7 integrin act 4% and VP16 counter inconclusive.

Bioassay records from PubChem.
